Records with an inconclusive call do not appear. Where a call stands in place of a potency, no number is given. Calls of active or inactive are those of the source. The call rests on the fitted dose curve; in most records, active means well fitted cell-killing curve with a large enough effect in the repeat runs; inconclusive means weak or mixed curves, or effect the other way; inactive means no such curve, though single readings can be large or run the other way. Non-standard residues stand in square brackets, D forms with d. Residues, ends and D or L forms follow the SMILES beside them. *: point of attachment. Sta = CC(C)C[C@H](N)[C@@H](O)CC(=O)O; Isovaleryl = CC(C)CC(=O)*
Assay: qHTS assay for identifying genotoxic compounds that show differential cytotoxicity against isogenic chicken DT40 cell lines with known DNA damage response pathways - wild type cell line (AID 743012); further: nearly all actives have a fitted effect of over 60% in size
Conditions: DT40 wild type chicken cells viability, CellTiter-Glo, 40 h; series mostly up to 68.4 µM
Excerpt: U.S. Tox21 Program National Center for Advancing Translational Sciences [NCATS] NIH Chemical Genomics Center [NCGC] U.S. Environmental Protection Agency [EPA] National Institutes of Environmental Health Sciences [NIEHS] National Toxicology Program [NTP] U.S. Food and Drug Administration [FDA] Tox21 Assay Overview: DNA repair pathways play a critical role in cellular homeostasis by repairing DNA damage induced by endogenous processes and xenobiotics. Isogenic chicken DT40 cell lines deficient in different DNA repair pathways can be used to identify genotoxic compounds and aid in characterizing the nature of the DNA damage induced. Two DNA repair-deficient cell lines with disrupted genes, Rad54/Ku70 or Rev3, were used to screen the Tox21 10K compound library. Possible genotoxicity was based on the presence of a significant increase in cytotoxicity in one or more of the DNA repair-deficient cell lines compared to that observed in the parental DNA repair-proficient cell line. CellTiter Glo viability assay (Promega, Madison, WI) was used to measure cell viability in these cells after compound treatment. This assay includes the data from the wild type cell line.
Tox21 Assay Protocol Summary: 300 DT40 wild type cells in 5 uL/well were dispensed into white, solid-bottom 1536-well plates using a Multidrop Combi (ThermoFisher Scientific, Waltham, MA) dispenser. After the assay plates were incubated at 37 C/5% CO2 for approximately 0.5 hour, 23 nL of compounds dissolved in DMSO, positive controls or DMSO only was transferred into the assay plate by a pintool work station (Kalypsys, San Diego, CA). The assay plates were incubated at 37 C/5% CO2 for 40 hours. After 5 uL per well of CellTiter-Glo reagent was added into each well of the assay plates, the plates were incubated for 30 min at room temperature and the luminescence intensity of the plates was measured using a ViewLux (PerkinElmer, Shelton, CT) plate reader.
Potency means the concentration at half of the fitted maximal effect.

Row | SMILES | Potency | activity change, negative = cytotoxicity
1 | COC(=O)c1c(C)cc(O)c(C)c1O | 61.1 µM (active) | 
2 | OCCC(F)(F)C(F)(F)C(F)(F)C(F)(F)C(F)(F)C(F)(F)F | inactive | 
3 | CC(=O)Nc1ccc(S(=O)(=O)Nc2cc(C)on2)cc1 | inactive | 
4 | CCCCCCCCCCCC(C)=O | inactive | 
5 | CCCCCCCCS(=O)(=O)O | inactive | 
6 | N=C(N)N1CCc2ccccc2C1 | inactive | 
7 | CCN1CCN(C(=O)N[C@@H](C(=O)N[C@@H]2C(=O)N3C(C(=O)O)=C(CSc4nnnn4C)CS[C@H]23)c2ccc(O)cc2)C(=O)C1=O | inactive | 
8 | C[n+]1ccccc1/C=N/O | inactive | 
9 | CCCCCCCCCCCCCCCC(=O)OC | inactive | 
10 | CC(C)(C)c1ccc(N)cc1 | inactive | 
11 | O=C(O)Cc1c(Cl)ccc(Cl)c1Cl | inactive | 
12 | CCCCN(CCCC)CCCCCCN(CCCC)CCCC | inactive | 
13 | N#Cc1ccccc1C#N | inactive | 
14 | COc1cc(OC)cc(OC)c1 | inactive | 
15 | CCCc1ccc(O)c(OC)c1 | inactive | 
16 | Cc1cc(N)no1 | inactive | 
17 | CCCCCCCCCCCCCCCC/C=C/C1CC(=O)OC1=O (stereo not given) | inactive | 
18 | C=CCn1cc[n+](C)c1 | inactive | 
19 | COc1cc(C(=O)NC2CCCNC2)cc(OC)c1OC (stereo not given) | inactive | 
20 | CCOc1ccccc1OCCN[C@H](C)Cc1ccc(OC)c(S(N)(=O)=O)c1 | inactive | 

Row | SMILES | Potency | activity change, negative = cytotoxicity
21 | Cc1ccc(O)c([N+](=O)[O-])c1 | inactive | 
22 | Cc1ccc(O)c(C(=O)c2ccccc2)c1 | inactive | 
23 | COC(=O)c1ccc(C(=O)O)cc1 | inactive | 
24 | c1cc2ccc3ccc4ccc5cccc6c(c1)c2c3c4c56 |  | -1.12% [at 3.82 µM] (inactive)
25 | C[C@]12C=CC(=O)C=C1[C@@H](F)C[C@@H]1[C@@H]2[C@@H](O)C[C@@]2(C)[C@H]1CC[C@]2(O)C(=O)CO | 18.8 µM (active) | 
26 | CN(C)CCc1c[nH]c2ccc(C[C@H]3COC(=O)N3)cc12 | inactive | 
27 | CN(C)CCC[C@@]1(c2ccc(F)cc2)OCc2cc(C#N)ccc21 | inactive | 
28 | Nc1nc(Cl)cc(Cl)n1 | inactive | 
29 | CCC(C)(C)C | inactive | 
30 | CC(C)CC(=O)N[C@H](C(=O)N[C@H](C(=O)N[C@@H](CC(C)C)[C@@H](O)CC(=O)N[C@@H](C)C(=O)N[C@@H](CC(C)C)[C@@H](O)CC(=O)O)C(C)C)C(C)C (Isovaleryl-VV[Sta]A[Sta]-OH) | inactive | 
31 | COc1cc2nc(N3CCN(C(=O)C4CCCO4)CC3)nc(N)c2cc1OC (stereo not given) | inactive | 
32 | NCC1CCC(C(=O)Oc2ccc(CCC(=O)O)cc2)CC1 (stereo not given) | inactive | 
33 | CC(C)(C)C(=O)CCc1ccc(Cl)cc1 | inactive | 
34 | CCCCc1ccc(Cl)cc1 | inactive | 
35 | O=Cc1ccc(C(=O)O)cc1 | inactive | 
36 | Cc1ccc(S(=O)(=O)NC(=O)NN2CC3CCCC3C2)cc1 (stereo not given) | inactive | 
37 | Cc1cc(C)c(N)c(Cl)c1 | inactive | 
38 | CCc1ncc(C)[nH]1 | inactive | 
39 | CN1CCN(C(=O)C2CCCCC2)CC1 | inactive | 
40 | Cc1ccc2cccnc2c1 | inactive | 

Source: PubChem BioAssay (Tox21)
